Compound activity as filed in PubChem.
A selection follows.
aSyn UTR act = Activators via SNCA 5'UTR binding, MLPCN; alpha-synuclein 5'UTR reporter, activators screen; hit rate 7.1% among 300,000; activity score, % (tested at 7.5 µM), hits read low; in the data active = activity score below about -60%
Starred values were filed as active, the others as inactive.

SMILES	aSyn UTR act
COc1cccc(-c2nnc(NC(=O)C3CCCCC3)o2)c1	-96*
O=C(Nc1ccccc1)N(O)c1ccc(Cl)cc1	-122*
O=C(CNC(=O)c1ccccc1F)N/N=C/c1ccc2c(c1)OCO2	-98*
Cc1nnc(NCCc2ccccc2)c2ccccc12	-86*
COc1ccc(Cl)cc1NC(=O)C1COc2ccccc2O1 (configuration not stated)	-65*
COc1ccc2nc(N3CCOCC3)cc(C)c2c1	-79*
COc1ccc(/C=N/NC(=O)c2ccncc2)cc1COc1ccc(NC(C)=O)cc1	80
CSc1ccccc1C(=O)Nc1nc2ccccc2c(=O)[nH]1	-122*
CC(C)(C)c1csc(NC(=O)c2ccccc2O)n1	-141*
C[C@H](NC(N)=O)C(=O)Nc1ccc(OCc2ccccc2)cc1	-92*
CCCCc1nc2cc(C(=O)N3CCC(O)CC3)ccc2o1	-83*
[O-]/[N+](=C/c1cccnc1)c1ccc(Br)cc1	-95*
O=C(O)Cc1sc(Nc2ccc(Cl)cc2)nc1-c1cccs1	-188*
On1c(-c2ccccc2)nc2ccc(Cl)cc21	-149*
Cc1c(C(=O)NCC2CCCO2)sc2nc(-c3ccc(F)cc3)cn12 (configuration not stated)	-84*
CCCSc1nnc(NC(=O)Nc2ccccc2OC)s1	-144*
Cc1ccc(C(=O)n2c(N)nc3ccccc32)cc1	81
NNC(=O)c1ccc(COc2ccc3ccccc3c2)cc1	-76*
COC(=O)CCCNC(=O)CCc1nnc(-c2ccc(-c3ccccc3)cc2)o1	77
O=C(Nc1ccc2ccccc2n1)c1ccccc1	-74*
O=C(Cc1ccc(Br)cc1)N1CCc2ccccc2C1	-145*
COc1ccc(-c2csc(Nc3ccc(S(N)(=O)=O)cc3)n2)cc1OC	62
COc1ncnc2c1oc1ccccc12	-71*
Cc1ccccc1-c1nnc(-c2ccccc2C)o1	-145*
O=C(/C=C/c1ccccc1)NCCOc1ccccc1	-64*
SMILES	aSyn UTR act
O=C(Nc1cc(Cl)cc(Cl)c1)c1cccc(OC(F)F)c1	-98*
Cc1ccccc1Nc1nc(N)nc(COC(=O)c2cccn2C)n1	-122*
Cc1csc(NC(=O)C2COc3ccccc3O2)n1 (configuration not stated)	62
Cc1cccc(NC(=O)Nc2cc(C)cc(C)n2)c1	-184*
CCOC(=O)c1cnn2c(C)cc(-c3ccccc3)nc12	-120*
CCn1cc(/C=C/C(=O)c2ccc(O)cc2)c(C)n1	-105*
CCc1c(C)sc(NC(=O)c2cccs2)c1C#N	-158*
COc1cc(OC)c2c(c1)O/C(=C\c1ccccc1)C2=O	-154*
C=CCNC(=O)c1ccc2c3n(nc2c1)-c1ccc(Cl)cc1CO3	-127*
O=C(CSc1nnnn1-c1ccc(Cl)cc1)NC(=O)Nc1ccc2c(c1)OCCO2	-184*
COc1ccc2cc(C(=O)C3CCCN(C(=O)CCc4ccccn4)C3)ccc2c1 (configuration not stated)	-93*
C/C(=N\Nc1ccccc1[N+](=O)[O-])c1ccccc1O	-221*
CC(=O)c1c(C)[nH]c(C2=NNC(=NC(C)(C)C)SC2)c1C	-97*
Cc1ccn2cc(-c3cccc(NS(C)(=O)=O)c3)nc2c1	-150*
C/C(=N/NC(=O)c1cccs1)c1cccc(N)c1	-86*
OCC#CCSc1nnc(-c2ccc(Br)cc2)o1	-87*
Cc1cc(C)c2c(n1)sc1c(=O)n(CC(=O)c3ccccc3)cnc12	-132*
Cc1c(C(=O)Nc2ccc(Cl)cc2)c2ccccn2c1CCc1ccncc1	-115*
Cc1ccnc(NC(=O)c2ccccc2NC(=O)c2ccc(Cl)cc2Cl)c1	69
CC(C)C(=O)Nc1ccc(C(=O)Nc2nnc(C(C)C)s2)cc1	-107*
CCOC(=O)c1cc2cc(OC)ccc2[nH]1	-147*
O=[N+]([O-])c1ccc(-c2cn(-c3ccccc3F)c(=S)[nH]2)cc1	-94*
CC1CCC(NC(=O)Cn2ncc3ccccc32)CC1 (configuration not stated)	-113*
Cc1ccc2cc3c(N)c4c(C)ccc(C)c4nc3nc2c1	-77*
Oc1ccc(-c2nnc(SCc3ccccc3)o2)cc1	-138*
SMILES	aSyn UTR act
COc1ccc(-c2coc3cc(O)ccc3c2=O)cc1O	-90*
CCCCc1ccc(NC(=S)Nc2ccc(Cl)c(S(=O)(=O)N(C)C)c2)cc1	-68*
Cc1ccc(C)c(C2NC(=O)c3ccccc3N2)c1 (configuration not stated)	-70*
Cc1cc(OCc2cc(C(=O)N(C)CC3CCOCC3)no2)cc(C)c1Cl	-72*
CC(C)c1ccc(C(O)Cc2nc3ccccc3n2C)cc1 (configuration not stated)	-102*
Cc1ccc(-n2nc(-c3ccc(N)cc3)cc2N)cc1	-132*
Cc1ccc(/C=C/C(=O)NCc2cccs2)c(C)c1	-132*
COc1ccc2oc(=N)c(C(=O)Nc3ccc(C)cc3)cc2c1	-101*
COc1ccc(C(=O)/C=C/c2cn(CC(O)CN3CCN(C)CC3)c3ccccc23)cc1OC (configuration not stated)	-62*
Cc1ccc(N/C=C/c2onc(C)c2[N+](=O)[O-])cc1	-134*
O=C(NC(=S)Nc1cccc2cccnc12)c1cccs1	-63*
Cc1cc(C(=O)COc2ncnc3sccc23)c(C)n1C	-125*
CCN(CC)c1ccc(O)c(C=Nc2ccc(C)c(C)c2)c1	-77*
O=C(c1cc(COc2ccc(F)cc2Cl)on1)N1CC2C[C@@H]3CC1C[C@H](C2)C3	-190*
CCOC(=O)c1nn(-c2ccc(Cl)cc2)cc1O	-124*
c1ccc(OCc2nc(-c3ccncc3)no2)cc1	-82*
CSc1cccc(NC(=O)c2c(Cl)cnn2C)c1	-89*
O=C(/C=C/NNC(=O)c1ccc(Cl)cc1)c1ccccc1	-77*
COc1cccc(/C=N/Nc2c(Cl)cncc2Cl)c1O	-120*
O=C(Nc1sc2c(c1C(=O)O)CCCCC2)c1ccco1	-96*
c1cncc(-c2noc(C34CC5CC(CC(C5)C3)C4)n2)c1	-87*
N#C/C(=C\c1ccc(OCc2ccccc2)cc1)C(N)=O	-92*
CC(=O)c1ccc(N(C(=O)Cn2nnc3ccccc32)C(C(=O)NCc2ccccc2)c2ccccn2)cc1 (configuration not stated)	-106*
CCN(CC(=O)Nc1ccc2c(c1)OCCO2)C(=O)/C=C/c1ccc(F)cc1	-70*
CC1CCc2c(sc(/N=C/c3ccco3)c2C(N)=O)C1 (configuration not stated)	-125*
SMILES	aSyn UTR act
Cc1ccc(-c2nn3c(C)nnc3s2)cc1N	-79*
O=C(CCSc1ccc(Cl)cc1)N1CCCCCC1	-133*
CCOc1ccc(C(=O)CSc2nnc3ccccn23)cc1	-154*
COc1cc(OC)c(C2CC(=O)N3CN(c4ccc(C)cc4)CSC3=C2C#N)cc1OC (configuration not stated)	-127*
COc1ccc(C2C(CC(=O)O)=C(Nc3ccccc3)C(=O)N2c2ccccc2)cc1 (configuration not stated)	-86*
O=C(NCCC1CCCC1)c1cccs1	-69*
O=C(Nc1cccc(NC(=O)c2ccc(-c3ccc(Br)cc3)o2)c1)c1ccco1	-95*
CCOC(=O)C(CC)(CC)C(=O)/C=C/c1cccc(Br)c1	-74*
O=C(Nc1ccc(Nc2ccccc2)cc1)c1ccc(Br)o1	-128*
O=C(Nc1ccccc1Br)c1ccc2nccnc2c1	-113*
COc1ccccc1/C=C/C(=O)c1ccc(NC(C)=O)cc1	-205*
Cc1cc(C)nc(Nc2nc(=O)c3ccccc3s2)n1	-134*
CCn1c2ccccc2c2nc3cc(OC)c(OC)cc3nc21	-78*
CC(=O)Nc1ccc2c(c1)C(=O)c1ccccc1C2=O	-185*
O=C(c1cnn(-c2nc3ccccc3s2)c1)c1ccccc1O	-117*
COc1ccccc1/C=C/c1nc2ccccc2c(=O)o1	-107*
Cc1ccc(-c2csc(-c3ccncc3)n2)cc1	-213*
C=CCOc1nc(-c2ccccc2Cl)nc2ccccc12	72
COc1cccc(Cn2c(-c3nonc3N)nc3ccccc32)c1	96
